Where “and” joins values, the source holds several entries; their conditions need not be identical. Identical values can stand only once. Results filed as inconclusive are left out. Calls of active or inactive are those of the source. Unless noted, calls come from the whole dose curve.

Test [1] is described as follows: Cell Viability - H-4-II-E (AID 543; active = well fitted curve in the direction sought with a large enough effect; an effect the other way counts as inactive or inconclusive; note: % is set by controls: 0 for no effect and ±100 for the full control effect; nearly all actives have a fitted effect of over 35% in size). In outline:
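Rat hepatoma H-4-II-E cells (1500/well) were plated, incubated 5 hr at 37 °C, then exposed to compounds for 40 hr at 37 °C. Cellular ATP was read by CellTiter-Glo luminescence; AC50 came from Hill-equation fits of concentration-response data.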

Test [2] in a line: Cell Viability - SH-SY5Y (AID 544; active = well fitted curve in the direction sought with a large enough effect; an effect the other way counts as inactive or inconclusive;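 note: 0% = DMSO alone and -100% = 100 µM tamoxifen; nearly all actives have a fitted effect of over 55% in size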). A digest of the protocol:
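Human neuroblastoma SH-SY5Y cells (1500/well) in complete medium were exposed to compounds for 40 hr at 37 °C; intracellular ATP was then quantified by CellTiter-Glo luminescence after 20 min at room temperature. AC50 came from Hill-equation concentration-response fits.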

Test [3] can be described thus: Cell Viability - Renal Proximal Tubule (AID 545; active = well fitted curve in the direction sought with a large enough effect; an effect the other way counts as inactive or inconclusive;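 note: 0% = DMSO only and -100% = 100 µM tamoxifen; nearly all actives have a fitted effect of over 40% in size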). A digest of the protocol: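 Luminescent ATP signal (CellTiter-Glo) served as the viability read-out after 40 hr compound exposure of freshly isolated rat proximal tubule cells at 37 °C. Concentration-dependent ATP loss was fitted with the Hill equation to give AC50.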
A short description of test [4]: Cell Viability - Mesenchymal (AID 546; active = well fitted curve in the direction sought with a large enough effect; an effect the other way counts as inactive or inconclusive;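 note: cells exposed to compound for 40 hours before reading; 0% = DMSO only and -100% = 100 µM tamoxifen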). In outline: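 AC50 values reflect the drop in intracellular ATP in a human kidney mesenchymal line derived from normal glomeruli. Treatment lasts 40 hr at 37 °C in complete medium, and the signal comes from CellTiter-Glo luminescence.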
Test [5] deals with Estrogen receptor (Homo sapiens) (UniProt P03372). The test can be described thus: qHTS assay for small molecule agonists of estrogen receptor alpha signaling (AID 588514).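 Note: 0% = vehicle only and 100% = reference agonist; nearly all actives have a fitted effect of over 70% in size.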 In outline:
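ER-alpha-UAS-bla GripTite HEK 293 cells in medium with 2% charcoal/dextran-treated FBS were treated with compound titrations at 37 C for 18 hrs; beta-lactamase reporter read by CCF4 fluorescence after 2 hrs at RT.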

Test [6] concerns the target Glucocorticoid receptor (Homo sapiens) (UniProt P04150). The test can be described thus: qHTS assay for small molecule agonists of glucocorticoid receptor signaling (AID 588532; active = well fitted curve in the direction sought with a large enough effect in the signal ratio, with a control signal flat; the % refers to the signal ratio;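 note: 100% = dexamethasone at 0.1 µM and 0% = DMSO only wells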). As to conditions: HeLa MMTV-bla, beta-lactamase ratio, agonist, 18 h; stronger effect = higher value; percent of dexamethasone control, DMSO zero. A digest of the protocol:
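Quantitative HTS using CellSensor MMTV-bla HeLa cells in charcoal/dextran-treated serum; compounds tested up to 92 uM. After 18 h at 37 C, CCF4 dye reported reporter induction.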
A general note: qHTS replaces the single test concentration by a dilution series.

For test [7] the target is unchanged. The experiment in a line: qHTS assay for small molecule antagonists of glucocorticoid receptor signaling (AID 588533; active = well fitted inhibition curve with a large enough effect in the signal ratio, with a control signal flat, not every such curve was filed as active; the % refers to the signal ratio;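 note: cells stimulated with 2 nM dexamethasone as agonist; % is set by controls: 0 for no effect and ±100 for the full control effect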). In outline:
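Antagonist-mode qHTS: compound titrations added to GRE-bla HeLa cells, then dexamethasone 2 nM final; 18 h, 37 C. CCF4 FRET fluorescence normalized to dexamethasone and DMSO; IC50 from Hill fit.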

Test [8] can be described thus: qHTS assay for small molecule antagonists of peroxisome proliferator-activated receptor delta signaling (AID 588535; active = well fitted inhibition curve with a large enough effect in the signal ratio, with a control signal flat, not every such curve was filed as active; the % refers to the signal ratio;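 for max response: cells co-treated with a PPAR-delta agonist as stimulator during compound exposure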). As to conditions: HEK293T PPARd-UAS-bla, beta-lactamase FRET ratio, 18 h; 460 nm channel. In outline:
(§1)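 Cell-based beta-lactamase assay in antagonist mode: 4000 HEK293T PPAR-delta-UAS-bla cells per well, 5 hr preincubation then 18 hr compound incubation at 37 C. IC50 obtained by Hill equation fitting.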

Test [9] concerns the target Peroxisome proliferator-activated receptor delta (Homo sapiens) (UniProt Q03181). The description is as above. In outline: as §1
Test [10] deals with Vitamin D3 receptor (Homo sapiens) (UniProt P11473). The experiment in a line: qHTS assay for small molecule agonists of vitamin D receptor signaling (AID 588543).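 Note: 0% = DMSO basal and 100% = reference agonist control.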 A digest of the protocol: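 Reporter cells (HEK293T, VDR-UAS-bla) were seeded in medium with 2% charcoal-stripped serum and incubated 5 h, then compounds in concentration series were added for 16 h at 37 °C. Stimulation was scaled between DMSO basal and 50 nM 1α,25-dihydroxyvitamin D3.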

The nature of test [11]: qHTS assay for small molecule agonists of retinoid X receptor alpha signaling (AID 588544).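 For activation: 0% = DMSO basal wells and 100% = reference agonist.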 As to conditions: HEK293T RXRa-UAS-bla, beta-lactamase reporter, 18 h; 530 nm emission.
For test [12], the target named is Retinoic acid receptor RXR-alpha (Homo sapiens) (UniProt P19793). The test is described as above.
Test [13] deals with Thyroid hormone receptor beta (Homo sapiens) (UniProt P10828). The test can be described thus: qHTS assay for small molecule agonists of thyroid hormone receptor beta signaling (AID 588545). In outline: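 Cells (2500/well) were seeded, incubated 4 hrs at 37 C, dosed with a compound series, incubated 18 hrs, loaded with CCF4 dye for 2 hrs at RT, then read for fluorescence. Data were scaled between DMSO (0%) and 10 nM T3 (100%).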

Test [14] can be described thus: qHTS assay for small molecule activators of the p53 signaling pathway (AID 651743; active = well fitted activation curve with a large enough effect in the signal ratio, not every such curve was filed as active; the % refers to the signal ratio; note: series mostly up to about 92 µM; % of control where 0% means no effect). As to conditions: HCT-116 p53RE-bla, beta-lactamase FRET ratio, 16 h; activation: stronger effect = higher value. A digest of the protocol:
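Screen for p53 pathway agonists uses stably transfected p53RE-bla HCT-116 cells, 4,000 per well, treated 16 h at 37 C with compounds in DMSO.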

Test [15] in a line: qHTS assay for small molecule activators of the nuclear factor-kappa B (NF-kB) signaling pathway (AID 651749; active = well fitted activation curve with a large enough effect in the signal ratio; the % refers to the signal ratio; note: series mostly up to about 77 µM; % of control where 0% means no effect). As to conditions: NF-kB-bla ME-180 cells, beta-lactamase FRET ratio, 16 h; activation: stronger effect = higher value. A digest of the protocol: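 Stably transfected ME-180 line; NF-kB response element upstream of beta-lactamase. Treatment: compound or DMSO, 16 hr. Detection: fluorescent FRET substrate.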

A short description of test [16]: qHTS assay for small molecule disruptors of the mitochondrial membrane potential - 5 hr assay (AID 651755). Note: % is set by controls: 0 for no effect and ±100 for the full control effect; nearly all actives have a fitted effect of over 40% in size. In outline:
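HepG2, 2,000 cells/well, overnight attach; cpd or DMSO 5 hr, 37C/5% CO2; Mito-MPS 30 min 37C; fluor 490/535 + 540/590 nm.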

In test [17] the target is Tumor necrosis factor (Homo sapiens) (UniProt P01375). The experiment in a line: qHTS assay to identify small molecules that stimulate Tumor Necrosis Factor-alpha (TNF-alpha) secretion (AID 651757; active = well fitted curve in the direction sought with a large enough effect in the signal ratio; the % refers to the signal ratio; note: 0% is about no effect). In outline: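 THP-1 cells were exposed to compounds for 17 hrs at 37 C, after which secreted TNF-alpha was measured by homogeneous HTRF (TR-FRET) using cryptate- and XL665-labeled anti-TNF-alpha antibodies, read after 3 hr at room temperature.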

A short description of test [18]: qHTS assay for environmental chemicals that activate the Aryl hydrocarbon Receptor (AhR) signaling pathway (AID 651777; active = well fitted curve in the direction sought with a large enough effect; an effect the other way counts as inactive or inconclusive; note: % of control where 0% means no effect; nearly all actives have a fitted effect of over 15% in size). As to conditions: 1A2-DRE human hepatoma cells, luciferase, 24 h; activation: stronger effect = higher value. A digest of the protocol:
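Reporter gene assay: hepatoma cells with DRE/CYP1A2-luciferase, 24 hr compound incubation at 37 C, 5% CO2, luminescence after One-Glo (30 min, RT).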

The target of test [19] is Peroxisome proliferator-activated receptor alpha (Homo sapiens) (UniProt Q07869). The experiment in a line: qHTS assay for small molecule agonists of the peroxisome proliferator-activated receptor alpha (PPARalpha) signaling pathway (AID 651778; active = well fitted curve in the direction sought with a large enough effect; an effect the other way counts as inactive or inconclusive; note: % of control where 0% means no effect). As to conditions: PathHunter PPARalpha complementation, chemiluminescence, 6 h; stronger effect = higher value. In outline: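 Chemiluminescence from complemented enzyme reported PPARalpha activation in cells after 6 hr of compound treatment at 37 C. The detection reagent was incubated for 60 min at room temperature, and compounds were scored as agonists.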

Test [20] concerns the target Nuclear receptor subfamily 1 group I member 2 (Rattus norvegicus) (UniProt Q9R1A7). The test can be described thus: qHTS assay for small molecule activators of the rat pregnane X receptor (rPXR) signaling pathway (AID 651751; call rule not given here; note: 0% is about no effect). As to conditions: rPXR reporter cells, luciferase (One-Glo), 24 h.

Glucocorticoid receptor (Homo sapiens), sequence (P04150 whole entry, looked up): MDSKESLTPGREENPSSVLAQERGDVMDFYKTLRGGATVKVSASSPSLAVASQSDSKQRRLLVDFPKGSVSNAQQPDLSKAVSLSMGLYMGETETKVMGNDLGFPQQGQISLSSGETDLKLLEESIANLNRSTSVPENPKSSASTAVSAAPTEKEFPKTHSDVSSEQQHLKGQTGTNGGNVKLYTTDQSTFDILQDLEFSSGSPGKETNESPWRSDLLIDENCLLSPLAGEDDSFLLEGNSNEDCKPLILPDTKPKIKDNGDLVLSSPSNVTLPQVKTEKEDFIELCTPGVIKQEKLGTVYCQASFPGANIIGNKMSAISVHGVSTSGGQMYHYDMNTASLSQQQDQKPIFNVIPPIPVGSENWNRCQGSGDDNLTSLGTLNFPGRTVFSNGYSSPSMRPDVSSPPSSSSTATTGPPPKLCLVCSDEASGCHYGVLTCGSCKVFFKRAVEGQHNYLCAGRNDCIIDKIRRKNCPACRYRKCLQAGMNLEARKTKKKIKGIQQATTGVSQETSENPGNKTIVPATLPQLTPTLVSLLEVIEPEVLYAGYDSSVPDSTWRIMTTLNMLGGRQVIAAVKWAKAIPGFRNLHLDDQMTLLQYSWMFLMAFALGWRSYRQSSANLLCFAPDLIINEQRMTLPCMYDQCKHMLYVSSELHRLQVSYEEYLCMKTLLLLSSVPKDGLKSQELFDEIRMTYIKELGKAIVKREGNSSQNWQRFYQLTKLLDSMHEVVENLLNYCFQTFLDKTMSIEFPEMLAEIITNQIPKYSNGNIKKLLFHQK
Vitamin D3 receptor (Homo sapiens), sequence (P11473 whole entry, looked up): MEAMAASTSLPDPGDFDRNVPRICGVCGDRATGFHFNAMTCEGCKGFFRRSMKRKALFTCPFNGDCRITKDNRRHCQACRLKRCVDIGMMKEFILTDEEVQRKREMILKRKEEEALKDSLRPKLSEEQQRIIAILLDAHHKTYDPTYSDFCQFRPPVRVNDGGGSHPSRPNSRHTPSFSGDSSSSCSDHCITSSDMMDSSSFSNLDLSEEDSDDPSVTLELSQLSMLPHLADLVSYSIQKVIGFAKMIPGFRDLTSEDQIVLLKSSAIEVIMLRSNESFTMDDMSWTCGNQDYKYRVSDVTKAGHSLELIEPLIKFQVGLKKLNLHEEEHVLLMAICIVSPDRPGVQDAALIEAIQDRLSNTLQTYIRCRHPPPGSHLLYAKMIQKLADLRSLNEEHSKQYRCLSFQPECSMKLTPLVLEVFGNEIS
Nuclear receptor subfamily 1 group I member 2 (Rattus norvegicus), sequence (Q9R1A7 whole entry, looked up): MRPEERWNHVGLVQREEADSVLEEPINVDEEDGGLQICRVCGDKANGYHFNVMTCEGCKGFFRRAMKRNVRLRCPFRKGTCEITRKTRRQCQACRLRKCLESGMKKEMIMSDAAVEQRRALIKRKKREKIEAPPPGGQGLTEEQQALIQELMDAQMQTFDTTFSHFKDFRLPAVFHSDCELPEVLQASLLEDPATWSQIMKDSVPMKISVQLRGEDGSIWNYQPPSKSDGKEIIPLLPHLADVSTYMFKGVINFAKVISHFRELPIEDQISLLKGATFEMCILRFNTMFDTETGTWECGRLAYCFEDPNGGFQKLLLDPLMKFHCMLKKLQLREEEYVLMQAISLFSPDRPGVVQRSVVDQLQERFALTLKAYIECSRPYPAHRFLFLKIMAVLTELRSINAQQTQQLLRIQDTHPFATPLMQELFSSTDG
Estrogen receptor (Homo sapiens), sequence (P03372 whole entry, looked up): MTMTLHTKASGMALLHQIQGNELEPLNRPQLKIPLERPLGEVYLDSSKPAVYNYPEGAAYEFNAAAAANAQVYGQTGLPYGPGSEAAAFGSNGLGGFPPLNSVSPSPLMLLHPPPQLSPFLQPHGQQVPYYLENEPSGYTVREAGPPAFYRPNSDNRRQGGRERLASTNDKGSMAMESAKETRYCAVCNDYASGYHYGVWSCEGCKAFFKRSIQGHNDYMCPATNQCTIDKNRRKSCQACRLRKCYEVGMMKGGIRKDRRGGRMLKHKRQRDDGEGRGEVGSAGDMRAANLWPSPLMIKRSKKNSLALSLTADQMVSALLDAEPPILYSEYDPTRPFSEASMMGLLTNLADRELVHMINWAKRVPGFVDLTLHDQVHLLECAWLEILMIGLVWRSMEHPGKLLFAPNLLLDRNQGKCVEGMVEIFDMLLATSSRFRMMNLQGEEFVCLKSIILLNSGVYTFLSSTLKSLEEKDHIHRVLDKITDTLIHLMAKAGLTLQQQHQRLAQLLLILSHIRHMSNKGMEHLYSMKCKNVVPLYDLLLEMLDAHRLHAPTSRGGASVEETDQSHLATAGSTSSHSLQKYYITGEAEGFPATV
Thyroid hormone receptor beta (Homo sapiens), sequence (P10828 whole entry, looked up): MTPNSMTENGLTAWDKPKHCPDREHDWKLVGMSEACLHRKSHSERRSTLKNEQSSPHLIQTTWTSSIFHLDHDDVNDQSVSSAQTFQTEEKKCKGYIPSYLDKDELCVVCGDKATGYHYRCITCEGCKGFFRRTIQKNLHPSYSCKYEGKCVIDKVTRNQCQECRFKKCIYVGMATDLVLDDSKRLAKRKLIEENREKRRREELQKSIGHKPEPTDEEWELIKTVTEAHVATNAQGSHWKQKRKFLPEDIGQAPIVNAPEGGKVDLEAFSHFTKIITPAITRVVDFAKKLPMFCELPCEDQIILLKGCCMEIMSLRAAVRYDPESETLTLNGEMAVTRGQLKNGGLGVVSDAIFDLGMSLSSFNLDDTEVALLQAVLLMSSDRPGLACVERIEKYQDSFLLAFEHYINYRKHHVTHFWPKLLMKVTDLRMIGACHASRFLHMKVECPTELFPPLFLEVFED
Peroxisome proliferator-activated receptor delta (Homo sapiens), sequence (Q03181 whole entry, looked up): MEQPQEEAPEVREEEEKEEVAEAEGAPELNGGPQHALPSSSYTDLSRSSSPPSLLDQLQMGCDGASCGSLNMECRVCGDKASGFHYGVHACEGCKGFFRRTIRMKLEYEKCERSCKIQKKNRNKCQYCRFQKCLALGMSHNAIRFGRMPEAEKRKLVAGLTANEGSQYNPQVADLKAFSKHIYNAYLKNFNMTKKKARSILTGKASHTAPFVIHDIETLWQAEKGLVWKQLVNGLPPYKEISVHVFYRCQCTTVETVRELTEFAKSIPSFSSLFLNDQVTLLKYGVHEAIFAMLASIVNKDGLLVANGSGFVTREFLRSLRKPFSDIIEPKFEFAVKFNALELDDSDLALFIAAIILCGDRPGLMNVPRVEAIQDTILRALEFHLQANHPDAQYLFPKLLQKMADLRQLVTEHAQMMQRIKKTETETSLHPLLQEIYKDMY
Retinoic acid receptor RXR-alpha (Homo sapiens), sequence (P19793 whole entry, looked up): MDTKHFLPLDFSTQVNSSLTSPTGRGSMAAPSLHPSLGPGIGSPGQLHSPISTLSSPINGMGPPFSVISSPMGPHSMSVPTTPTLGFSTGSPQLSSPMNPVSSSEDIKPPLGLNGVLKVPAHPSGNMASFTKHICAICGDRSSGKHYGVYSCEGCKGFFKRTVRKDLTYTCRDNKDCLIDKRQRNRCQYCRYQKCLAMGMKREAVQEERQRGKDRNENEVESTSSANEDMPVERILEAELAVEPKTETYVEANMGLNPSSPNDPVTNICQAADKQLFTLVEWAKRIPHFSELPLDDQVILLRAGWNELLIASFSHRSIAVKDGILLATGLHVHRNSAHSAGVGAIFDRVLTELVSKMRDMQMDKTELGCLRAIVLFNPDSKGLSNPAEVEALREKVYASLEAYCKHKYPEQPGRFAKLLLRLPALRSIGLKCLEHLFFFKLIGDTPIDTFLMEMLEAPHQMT
Peroxisome proliferator-activated receptor alpha (Homo sapiens), sequence (Q07869 whole entry, looked up): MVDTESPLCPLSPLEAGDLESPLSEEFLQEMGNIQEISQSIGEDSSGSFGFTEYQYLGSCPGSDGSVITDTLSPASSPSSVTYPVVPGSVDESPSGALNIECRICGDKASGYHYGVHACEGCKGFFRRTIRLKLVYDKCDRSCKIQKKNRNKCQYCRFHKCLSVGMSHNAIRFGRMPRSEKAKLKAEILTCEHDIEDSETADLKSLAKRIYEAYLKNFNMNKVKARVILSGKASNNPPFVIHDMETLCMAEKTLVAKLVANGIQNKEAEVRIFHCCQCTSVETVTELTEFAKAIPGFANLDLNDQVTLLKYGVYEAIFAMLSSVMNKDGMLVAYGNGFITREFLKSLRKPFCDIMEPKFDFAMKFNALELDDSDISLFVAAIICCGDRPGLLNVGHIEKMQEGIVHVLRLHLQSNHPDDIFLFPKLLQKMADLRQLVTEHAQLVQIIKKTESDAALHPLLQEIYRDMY
Tumor necrosis factor (Homo sapiens), sequence (P01375 whole entry, looked up): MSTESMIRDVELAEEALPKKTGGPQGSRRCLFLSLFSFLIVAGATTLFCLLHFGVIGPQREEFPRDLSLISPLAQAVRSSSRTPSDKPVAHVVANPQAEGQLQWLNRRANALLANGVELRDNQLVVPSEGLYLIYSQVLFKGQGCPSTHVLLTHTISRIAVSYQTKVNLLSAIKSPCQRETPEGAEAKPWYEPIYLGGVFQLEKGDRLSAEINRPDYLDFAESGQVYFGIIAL

Take `Cc1ccccc1O`: the result in test [1], in test [2], in test [3], in [4], in [9] and in test [12] was inactive. Besides, the result in test [17] was inactive. Moreover, the Potency entry in [5], in [7], in test [10], in test [13] and in test [16] was “inactive” each time. For the same compound, the activation in test [6] was 1.9% (inactive) and -0.638% (inactive); in [14], -4.62% (inactive) and -1.52% (inactive); in [15] it was 0.871% (inactive) and 6.75% (inactive); in test [18], -0.175% (inactive) and -0.566% (inactive). In addition, the max response in test [8] is 12.8% and 44.7%; in [11], -16.4% and 2.5%; in [19] it was -1.66% (inactive) and -0.689% (inactive); in [20], 0.289% (inactive) and -3.94% (inactive).
